Among all 98,000 compounds or so, about 4,900 (5%) were called active. The entries come from a sample that favours actives as a whole. Unmarked numbers belong to inactive results. No stated cut-off is given here; in the data, active means inhibition above about 30%; inactive means the rest.
assay: growth inhibition of yeast control strain, primary screen, counter-screen for post-Golgi transport modulator project (AID 738); settings: efflux-deficient yeast background strain, growth absorbance A615, 16 h; at 10 µM; active compounds read high

Row | Structure (SMILES) | inhibition
1 | Cc1cc(C)nc(NC(=O)C(C)N2C(=O)c3ccccc3C2=O)n1 (stereo not given) | -0.16%
2 | COc1cccc(OCC(O)CN2CCN(CCO)CC2)c1 (stereo not given) | -4.45%
3 | CCCc1cc(-c2n[nH]c(=S)n2Cc2ccccc2)cs1 | 37.9% (active)
4 | O=C(O)c1cnn2c(C(F)(F)F)cc(-c3ccccc3)nc12 | -4.57%
5 | O=C(NCC1CCC(C(=O)O)CC1)OCc1ccccc1 (stereo not given) | 8.23%
6 | CCOC(=O)c1[nH]c2ccccc2c1N=C(C)N(CC)CC | -8.42%
7 | CN(C)c1ccc(NC(=S)N(CCc2ccccc2)C2CC(=O)N(c3c(Cl)cccc3Cl)C2=O)cc1 (stereo not given) | 5.66%
8 | O=c1cc(CSc2ccccn2)nc(N2CCN(c3ccccc3)CC2)[nH]1 | 8.73%
9 | O=C(NCCCn1ccnc1)Nc1ccc(Cl)cc1Cl | 0.62%
10 | Cc1ccc(OCC(=O)N/N=C/c2ccncc2)cc1 | 7.69%
11 | COc1ccc2[nH]cc(/C=C(/C#N)S(=O)(=O)c3ccccc3)c2c1 | 36.8% (active)
12 | Cc1nc(SCC(=O)N2CC(=O)Nc3ccccc32)c2c(C)c(C)sc2n1 | 2.3%
13 | COc1ccccc1N1CCN(CCCCOc2ccc(F)cc2)CC1 | -0.55%
14 | CCCSc1nc2c(c(=O)n(C)c(=O)n2C)n1Cc1ccc(C)cc1 | 51.8% (active)
15 | CCC(C)(C)n1nnnc1C(c1cccs1)N1CCN(c2nc3ccccc3s2)CC1 (stereo not given) | 34.9% (active)
16 | O=C(COc1ccccc1)NCc1ccc2c(c1)OCO2 | 9.88%
17 | CN(C)S(=O)(=O)c1ccc(N2CCCC2)c(C(=O)NCc2ccccc2)c1 | 4.17%
18 | Cc1[nH]c2ccccc2c1C(=O)COC(=O)C(C)C | 2.83%
19 | N=c1c2c(-c3ccccc3)c(-c3ccccc3)oc2ncn1Cc1ccco1 | 26.2%
20 | Cc1ccc(C(=O)Nc2c(C#N)c(C)c(C)n2Cc2ccccc2)cc1 | 17.1%
21 | Cc1ccc(-c2noc(CC(c3ccccc3)c3ccccc3)n2)cc1 | 3.45%
22 | O=C(CSc1nc(-c2ccco2)cc(C(F)(F)F)n1)N1CCc2ccccc2C1 | 30.3% (active)
23 | CCNCc1cc2cc(C)ccc2[nH]c1=O | -2.22%
24 | Cn1c(=O)n(C)c2cc(/C=N/NC(=O)c3cccc(Br)c3)ccc21 | -10.6%

Row | Structure (SMILES) | inhibition
25 | CCN(CC)c1ccc(NC(=O)c2ccc(Cl)nc2)cc1 | 17.1%
26 | O=c1c(-c2ccccc2)coc2c(CN3CCOCC3)c(O)ccc12 | 10.4%
27 | CS(=O)(=O)NCc1ccc(C(=O)NCc2ccccc2)cc1 | 8.59%
28 | O=C(CSc1nnc(-c2cccs2)n1-c1ccccc1)N1CCN(C(=O)c2ccco2)CC1 | 37.9% (active)
29 | CCOC(=O)N1CCN(C(=O)c2ccc3c(c2)N(Cc2ccc(C)cc2)CCS3)CC1 | 34.6% (active)
30 | CCOC(=O)N1CCN(C(=O)Cc2ccc(-n3c(=S)[nH]c4ccccc4c3=O)cc2)CC1 | -2.12%
31 | Cc1ccccc1OC(=O)Cn1c(C(F)(F)F)nc2ccccc21 | 12.9%
32 | CCc1ccc(NC(=O)CSc2nc3ccccc3c(=O)n2CCN2CCOCC2)cc1 | 7.51%
33 | CCN(CC)C(=O)CCC(=O)Nc1ccc(C(=O)OC)cc1 | 1.42%
34 | CCOC(=O)N1CCN(CC(=O)Nc2cc(C)nn2-c2nc3ccccc3s2)CC1 | 42% (active)
35 | O=c1c2ccccc2c(-c2ccc(Br)cc2)nn1Cc1ccccc1 | 12%
36 | O=C(CSc1nnnn1C1CCCC1)Nc1ccc2c(c1)OCCO2 | -2.44%
37 | Cc1nc(Nc2ccc3c(c2)OCCO3)c2nnn(Cc3ccccc3Cl)c2n1 | 57.3% (active)
38 | ONC(=Nc1ccccc1)c1ccccc1Cl | 24.2%
39 | CN(C)/C=C(\C#N)C(=O)c1cccnc1Oc1cccc(F)c1 | 10.6%
40 | COC(=O)c1c(NC(=O)c2cccs2)sc2c1CCCC2 | 10.9%
41 | COc1ccc(NC(=O)Nc2ccc3nc(C)c(C)nc3c2)cc1 | 8.79%
42 | O=C1CCN(C(=O)Nc2ccccc2)N1 | 1.84%
43 | CCOC(=O)Cc1csc(NC(=O)CSc2nc(C)cc(=O)[nH]2)n1 | 3.73%
44 | O=C(Nc1nnc(SCc2ccc(Cl)cc2Cl)s1)C1COc2ccccc2O1 (stereo not given) | 5%
45 | N#C/C(=C(/O)Cc1cccc2ccccc12)c1nc2ccccc2s1 | 0.29%
46 | CCOC(=O)c1c(NC(=O)c2ccc(N3CCOCC3)c([N+](=O)[O-])c2)sc(C)c1C | 3.45%
47 | c1ccc2c(CSCc3nc4ccccc4[nH]3)cccc2c1 | 14.3%
48 | CCOC(=O)c1ccc(NC(=O)CSc2nnc(COc3ccccc3OC)n2C)cc1 | 12.5%

Row | Structure (SMILES) | inhibition
49 | O=C(NCc1ccc2c(c1)OCO2)C12CC3CC(CC(C3)C1)C2 | 9.12%
50 | O=C1COc2ccc(NC(=O)N3CCN(c4ccc(F)cc4)CC3)cc2N1 | -5.66%
51 | COc1ccccc1N1CCN(C(=O)c2cc3c(-c4ccc(Cl)cc4)nn(C)c3s2)CC1 | 16.3%
52 | CCOC(=O)/C(C#N)=C/c1ccc(OCC(=O)Nc2ccccc2)c(OC)c1 | 2.95%
53 | O=C(/C=C/c1cc2c(cc1Br)OCO2)NCc1ccc(Cl)cc1 | 9.36%
54 | CC1=NN(C(=O)Cc2ccc(C)cc2)C(O)(c2cccnc2)C1 (stereo not given) | 4.82%
55 | COc1ccc(-c2cc(C)nc3nc(N)nn23)cc1 | 5.75%
56 | CCOc1cccc(C(=O)Nc2cnn(Cc3ccccc3)c2)c1 | -4.4%
57 | Cc1cccc(-n2cnc(C(=O)Nc3cccnc3)c2)n1 | 31.6% (active)
58 | COCCn1c(CN(Cc2ccccc2)Cc2ccccc2)nc2c1c(=O)n(C)c(=O)n2C | 14.8%
59 | CCOC(=O)c1c(-c2ccc(C)cc2C)csc1NC(=O)CSc1nnnn1C | 66.1% (active)
60 | O=C1Cc2ccccc2Sc2ccc(Cl)cc21 | 7.76%
61 | CCCOc1ccc2c3c(c(=O)oc2c1OCCC)CCC3 | 36.1% (active)
62 | CC1CCc2c(sc(NC(=O)c3ccc(Cn4cc(Br)cn4)o3)c2C(N)=O)C1 (stereo not given) | 10.8%
63 | Cc1nc(C)c(C(=O)N(c2ccc(C)c(C)c2)C(C(=O)NCc2ccco2)c2ccccc2)s1 (stereo not given) | -4.44%
64 | O=C(Nc1cc(-c2nn(CC(=O)N3CCCCC3)c(=O)c3ccccc23)ccc1N1CCOCC1)c1ccc(Cl)cc1 | 0.85%
65 | COc1ccccc1CNC(=O)c1ccc(SC)cc1OC | 17.5%
66 | Cc1ccccc1OCC(=O)NCC(=O)OCC(=O)c1ccc2ccccc2c1 | 6.76%
67 | COc1ccc(CCn2nnnc2C(c2ccccc2)N2CCN(C)CC2)cc1OC (stereo not given) | 22.5%
68 | Cc1nnc(SCC(=O)N2CCN(c3ccccc3)CC2)n1-c1ccccc1 | 2.49%
69 | Cc1ccc(/C=N\n2c(-c3ccccc3)n[nH]c2=S)s1 | 6.75%
70 | N#CC1=C(N)Oc2c(sc3ccccc23)C1c1ccco1 (stereo not given) | 13.9%
71 | CCOC(=O)c1cc2cc(C)ccc2[nH]1 | 10.2%
72 | CSc1cc(C)n(-c2ccccc2C)c(=S)c1C(C)=O | 4.46%

Row | Structure (SMILES) | inhibition
73 | COc1ccc(C(=O)Nc2ncc3c(n2)-c2ccccc2CC3)cc1 | -6.73%
74 | CC(=O)NS(=O)(=O)c1ccc(NC(=O)/C=C/c2ccccc2Cl)cc1 | 4.99%
75 | CC(=O)N1CCN(C(=O)Nc2cccc(C(F)(F)F)c2)CC1 | -1.91%
76 | COc1ccc(C(=O)c2c(C)oc3cc([N+](=O)[O-])c(O)c([N+](=O)[O-])c23)cc1 | 15%
77 | CC(C)Cn1c(N)c(C(=O)NCc2cccs2)c2nc3ccccc3nc21 | 35.7% (active)
78 | N#C/C(=C1/CCCN1)c1ccccn1 | 3.25%
79 | CNC(=S)NNC(=O)c1sccc1OCc1ccccc1 | 26.7%
80 | COc1ccc(OCC(=O)NN2Cc3ccccc3C2=N)cc1 | 30.9% (active)
81 | COCCCn1c(SCc2cccc(OC)c2)nc2cc(OC)c(OC)cc2c1=N | 21.9%
82 | Cc1[nH]n(-c2ccccc2)c(=O)c1CCOC(=O)c1ccc(C(F)(F)F)cc1 | 33.5% (active)
83 | Clc1ccc(-c2nnc(-c3ccccc3)nc2N2CCSCC2)cc1 | 51% (active)
84 | Cc1cc(N)n2nc(-c3ccc(C(C)(C)C)cc3)cc2n1 | 31% (active)
85 | COC(=O)c1ccccc1OCC(=O)N1CCN(c2ccc(Cl)cc2)CC1 | 13.6%
86 | COc1ccc(NC(=O)COC(=O)Cn2c(C)nc3ccccc32)cc1OC | 1.03%
87 | Cc1cc2cc(CN(Cc3cccs3)Cc3nnnn3CC3CCCO3)c(=O)[nH]c2cc1C (stereo not given) | 37.9% (active)
88 | CCOC(=O)c1cc2ccccc2nc1C | 3.8%
89 | O=c1cc(-c2ccccc2)nc(N2CCCCC2)[nH]1 | 45% (active)
90 | O=C(CCC(=O)c1cccs1)NCc1ccccc1 | -10%
91 | Cc1ccccc1OCC(=O)Nc1ccc(N2CCN(C(=O)C(C)C)CC2)c(Cl)c1 | 6.6%
92 | COc1ccc(-c2cc(C(=O)n3cnc4ccccc43)c3ccccc3n2)cc1 | 15.1%
93 | CC(C)(C)Cc1nnc(NC(=O)c2cc(-c3ccccc3)nc3ccccc23)s1 | 9.13%
94 | Cc1cc(C)c(S(=O)(=O)NCC2CCC(C(=O)NCc3ccc4c(c3)OCO4)CC2)c(C)c1 (stereo not given) | 15.2%
95 | Oc1ccccc1/C=N/n1c(-c2cccs2)n[nH]c1=S | 7.52%

Reference: PubChem BioAssay AID738 (SRMLSC, 2007)
